Calls of active or inactive are those of the source. The calls were made as follows: active = hit-call score of the fitted dose curve at least 0.9, where 1 is the maximum; inactive = score below 0.9.
Assays:
[1] = read-out: TIMP metallopeptidase inhibitor 1 (TIMP1), TIMP1 (gene 7076); assay: BSK_hDFCGF_TIMP1: BioMAP Diversity Plus: hDFCGF Assay for TIMP metallopeptidase inhibitor 1 (TIMP1) Biomarker Activity (AID 2283062); conditions: primary human foreskin fibroblasts; actives raise or lower the signal
How it was run: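 TIMP-1 measured by ELISA 24 h after chemical dosing of primary human skin fibroblasts, with gain or loss fitted relative to DMSO. Parallel SRB staining (560 nm) monitored overt cytotoxicity.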

[2] = read-out: Monokine induced gamma interferon (MIG), CXCL9 (gene 4283); assay: BSK_hDFCGF_MIG: BioMAP Diversity Plus: hDFCGF Assay for Monokine induced gamma interferon (MIG) Biomarker Activity (AID 2283063); conditions: primary human foreskin fibroblasts; actives raise or lower the signal
How it was run: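 Human primary foreskin fibroblasts in the hDFCGF system, exposed to test chemical for 24 h; MIG measured by ELISA. Bidirectional curve fitting against DMSO negative control as activity baseline.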

[3] = read-out: Matrix Metallopeptidase 1 (MMP1), MMP1 (gene 4312); assay: BSK_hDFCGF_MMP1: BioMAP Diversity Plus: hDFCGF Assay for Matrix Metallopeptidase 1 (MMP1) Biomarker Activity (AID 2283064); conditions: primary human foreskin fibroblasts; actives raise or lower the signal
How it was run: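 Primary human foreskin fibroblasts exposed to chemicals for 24 h; MMP1 measured by ELISA. Cytotoxicity tracked by SRB staining in parallel cultures; bidirectional fit relative to DMSO.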

[4] = read-out: Vascular cell adhesion molecule 1 (VCAM1), VCAM1 (gene 7412); assay: BSK_hDFCGF_VCAM1: BioMAP Diversity Plus: hDFCGF Assay for Vascular cell adhesion molecule 1 (VCAM1) Biomarker Activity (AID 2283065); conditions: primary human foreskin fibroblasts; actives raise or lower the signal
How it was run: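 ELISA readout of VCAM-1 on human dermal fibroblast primary cultures, 24 h after chemical exposure. Gain or loss of signal fitted in both directions against DMSO baseline.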

[5] = read-out: Plasminogen activator inhibitor-1 (PAI1), SERPINE1 (gene 5054); assay: BSK_hDFCGF_PAI1: BioMAP Diversity Plus: hDFCGF Assay for Plasminogen activator inhibitor-1 (PAI1) Biomarker Activity (AID 2283066); conditions: primary human foreskin fibroblasts; actives raise or lower the signal
How it was run: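 Human foreskin fibroblast primary cells, 24 h chemical exposure; PAI-1 measured by ELISA. Bidirectional fitting relative to DMSO; parallel cultures stained with SRB for total protein to flag overt cytotoxicity.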

[6] = read-out: Intercellular Adhesion Molecule 1 (ICAM1), ICAM1 (gene 3383); assay: BSK_KF3CT_ICAM1: BioMAP Diversity Plus: KF3CT Assay for Intercellular Adhesion Molecule 1 (ICAM1) Biomarker Activity (AID 2283067); conditions: primary human keratinocytes with fibroblasts; actives raise or lower the signal
How it was run: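 Cell-surface ICAM-1 was measured by ELISA 24 h after dosing primary human skin keratinocytes co-cultured with fibroblasts. Parallel SRB staining tracked overt cytotoxicity. Gain or loss of signal was fitted relative to DMSO.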

[7] = read-out: Interferon-gamma inducible Protein 10 (IP10), CXCL10 (gene 3627); assay: BSK_KF3CT_IP10: BioMAP Diversity Plus: KF3CT Assay for Interferon-gamma inducible Protein 10 (IP10) Biomarker Activity (AID 2283068); conditions: primary human keratinocytes with fibroblasts; actives raise or lower the signal
How it was run: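 ELISA read-out of IP-10 after 24 h chemical dosing of human skin primary co-culture (keratinocytes, foreskin fibroblasts). Gain or loss of signal relative to DMSO, bidirectional curve fit.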

[8] = BSK_KF3CT_SRB: Viability Assessment in the BioMAP Diversity Plus: KF3CT Assay (AID 2283069); conditions: primary human keratinocytes with fibroblasts;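 also: total protein by sulforhodamine B staining as a cytotoxicity measure; read 24 h after compound addition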
How it was run: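 Human keratinocyte and foreskin fibroblast co-culture exposed to chemical for 24 h. Total protein measured in parallel cultures by 0.1% sulforhodamine B staining after 10% TCA fixation, read at 560 nm; bidirectional fit relative to DMSO.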

[9] = read-out: Interleukin-1 alpha (IL1a), IL1A (gene 3552); assay: BSK_KF3CT_IL1a: BioMAP Diversity Plus: KF3CT Assay for Interleukin-1 alpha (IL1a) Biomarker Activity (AID 2283070); conditions: primary human keratinocytes with fibroblasts; actives raise or lower the signal
How it was run: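 Primary human keratinocyte plus foreskin fibroblast co-culture, dosed and measured at 24 h in 96-well plates. IL-1a level quantified by ELISA; bidirectional fit relative to DMSO.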

[10] = read-out: TIMP metallopeptidase inhibitor 2 (TIMP2), TIMP2 (gene 7077); assay: BSK_KF3CT_TIMP2: BioMAP Diversity Plus: KF3CT Assay for TIMP metallopeptidase inhibitor 2 (TIMP2) Biomarker Activity (AID 2283071); conditions: primary human keratinocytes with fibroblasts; actives raise or lower the signal
How it was run: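 Co-culture of human primary keratinocytes and foreskin fibroblasts, measured 24 h after chemical dosing. TIMP-2 quantified by ELISA and fitted in both directions relative to DMSO. Cytotoxicity checked in parallel cultures by SRB total-protein staining.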

[11] = read-out: Transforming growth factor beta 1 (TGFb1), TGFB1 (gene 7040); assay: BSK_KF3CT_TGFb1: BioMAP Diversity Plus: KF3CT Assay for Transforming growth factor beta 1 (TGFb1) Biomarker Activity (AID 2283072); conditions: primary human keratinocytes with fibroblasts; actives raise or lower the signal
How it was run: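 Human keratinocyte/foreskin fibroblast co-culture; TGF-b1 measured by ELISA 24 h after dosing, fitted bidirectionally versus DMSO. Cytotoxicity checked in parallel cultures by total protein (SRB staining, 560 nm).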

[12] = read-out: C-C motif chemokine 2 (Homo sapiens) (UniProt P13500); assay: BSK_KF3CT_MCP1: BioMAP Diversity Plus: KF3CT Assay for Monocyte Chemoattractant Protein 1 (MCP1/CCL2) Biomarker Activity (AID 2283073); conditions: primary human keratinocytes with fibroblasts; actives raise or lower the signal
How it was run: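 ELISA read-out of MCP-1, 24 h post-dose, in primary human skin keratinocytes co-cultured with fibroblasts. Parallel SRB staining monitors cytotoxicity; changes fitted both directions relative to DMSO.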

[13] = read-out: Matrix Metallopeptidase 9 (MMP9), MMP9 (gene 4318); assay: BSK_KF3CT_MMP9: BioMAP Diversity Plus: KF3CT Assay for Matrix Metallopeptidase 9 (MMP9) Biomarker Activity (AID 2283074); conditions: primary human keratinocytes with fibroblasts; actives raise or lower the signal;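 as to AC50: MMP9 protein level quantified by ELISA in the co-culture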
How it was run: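 Human keratinocyte and foreskin fibroblast co-culture exposed to chemicals for 24 h; MMP9 biomarker measured by ELISA, bidirectional fitting relative to DMSO; cytotoxicity tracked by SRB total protein staining in parallel cultures.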

[14] = read-out: urokinase plasminogen activator (uPA), PLAU (gene 5328); assay: BSK_KF3CT_uPA: BioMAP Diversity Plus: KF3CT Assay for urokinase plasminogen activator (uPA) Biomarker Activity (AID 2283075); conditions: primary human keratinocytes with fibroblasts; actives raise or lower the signal
How it was run: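 Primary human keratinocyte/foreskin fibroblast co-culture exposed to chemical; uPA measured by ELISA at 24 h. Bidirectional fit versus DMSO, with parallel SRB total-protein staining for cytotoxicity.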

[15] = read-out: CD40, CD40 (gene 958); assay: BSK_LPS_CD40: BioMAP Diversity Plus: LPS Assay for CD40 Biomarker Activity (AID 2283076); conditions: primary human HUVEC with PBMC; actives raise or lower the signal
How it was run: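 In the LPS system of human endothelial cells with peripheral blood mononuclear cells, CD40 levels were read by ELISA 24 h post-treatment. Signal changes in either direction were fitted against the DMSO baseline, with parallel SRB protein staining.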

[16] = read-out: E-selectin (Homo sapiens) (UniProt P16581); assay: BSK_LPS_Eselectin: BioMAP Diversity Plus: LPS Assay for Eselectin Biomarker Activity (AID 2283077); conditions: primary human HUVEC with PBMC; actives raise or lower the signal
How it was run: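 E-selectin ELISA on LPS-stimulated endothelial cell/PBMC co-cultures, read 24 h post-treatment; gains and losses fitted against DMSO. Parallel SRB staining (0.1% SRB after 10% TCA fixation, 560 nm) flags overt cytotoxicity.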

[17] = read-out: Interleukin-8 (IL8), CXCL8 (gene 3576); assay: BSK_LPS_IL8: BioMAP Diversity Plus: LPS Assay for Interleukin-8 (IL8) Biomarker Activity (AID 2283078); conditions: primary human HUVEC with PBMC; actives raise or lower the signal
How it was run: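 ELISA read-out of IL-8 after 24 h chemical treatment of LPS-activated endothelial/PBMC human primary co-cultures. Changes either up or down relative to DMSO; overt cytotoxicity checked by sulforhodamine B staining in parallel wells.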

[18] = BSK_LPS_SRB: Viability Assessment in the BioMAP Diversity Plus: LPS Assay (AID 2283079); conditions: primary human HUVEC with PBMC;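 also: total protein by sulforhodamine B absorbance as a cytotoxicity measure; measured one day after compound addition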
How it was run: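 SRB viability endpoint: cells fixed with 10% TCA, stained with 0.1% SRB, read at 560 nm, 24 h post-dose. HUVEC/PBMC co-culture; signal change in either direction scored relative to DMSO.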

[19] = read-out: Interleukin-1 alpha (IL1a), IL1A (gene 3552); assay: BSK_LPS_IL1a: BioMAP Diversity Plus: LPS Assay for Interleukin-1 alpha (IL1a) Biomarker Activity (AID 2283080); conditions: primary human HUVEC with PBMC; actives raise or lower the signal
How it was run: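 Readout is IL-1a level by ELISA, 24 h post-dose, fitted as gain or loss relative to DMSO. System: LPS-activated human primary co-culture of vascular endothelium and peripheral blood mononuclear cells, with parallel SRB total-protein cytotoxicity.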

[20] = read-out: Monocyte Chemoattractant Protein-1 (MCP1), CCL2 (gene 6347); assay: BSK_LPS_MCP1: BioMAP Diversity Plus: LPS Assay for Monocyte Chemoattractant Protein-1 (MCP1) Biomarker Activity (AID 2283081); conditions: primary human HUVEC with PBMC; actives raise or lower the signal
How it was run: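 Secreted MCP-1 read by ELISA at 24 h post-dosing in an LPS-activated co-culture of endothelial cells with peripheral blood mononuclear cells. Fits run in both directions, DMSO as baseline; parallel SRB staining tracks overt cytotoxicity.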

E-selectin (Homo sapiens), sequence (P16581 whole entry, looked up): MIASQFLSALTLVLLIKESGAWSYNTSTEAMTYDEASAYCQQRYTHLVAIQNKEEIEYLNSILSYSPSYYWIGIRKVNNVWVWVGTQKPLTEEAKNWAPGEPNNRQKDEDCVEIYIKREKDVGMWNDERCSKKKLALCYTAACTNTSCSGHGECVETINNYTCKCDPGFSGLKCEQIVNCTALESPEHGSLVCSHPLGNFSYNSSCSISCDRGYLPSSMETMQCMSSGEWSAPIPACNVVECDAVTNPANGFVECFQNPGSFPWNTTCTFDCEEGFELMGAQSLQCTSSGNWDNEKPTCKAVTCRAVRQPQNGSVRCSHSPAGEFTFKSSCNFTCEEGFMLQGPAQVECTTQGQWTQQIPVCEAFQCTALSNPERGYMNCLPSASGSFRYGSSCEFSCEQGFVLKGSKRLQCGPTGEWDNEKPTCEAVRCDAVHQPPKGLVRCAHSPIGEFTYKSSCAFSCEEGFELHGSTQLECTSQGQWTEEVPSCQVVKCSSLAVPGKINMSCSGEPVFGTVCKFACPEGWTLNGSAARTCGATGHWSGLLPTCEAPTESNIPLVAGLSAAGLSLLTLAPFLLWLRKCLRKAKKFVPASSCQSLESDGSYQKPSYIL

## Nc1ccc(S(=O)(=O)c2ccc(N)cc2)cc1
[1]
  outcome: inactive
[2]
  outcome: inactive
[3]
  outcome: inactive
[4]
  outcome: inactive
[5]
  outcome: inactive
[6]
  outcome: inactive
[7]
  outcome: inactive
[8]
  outcome: inactive
[9]
  outcome: inactive
[10]
  outcome: inactive
[11]
  outcome: inactive
[12]
  outcome: inactive
[13]
  outcome: inactive
[14]
  outcome: inactive
[15]
  outcome: inactive
[16]
  outcome: inactive
[17]
  outcome: inactive
[18]
  outcome: inactive
[19]
  outcome: inactive
[20]
  outcome: inactive

## CC(=O)Oc1ccccc1C(=O)O
[1]
  outcome: inactive
[2]
  outcome: inactive
[3]
  outcome: inactive
[4]
  outcome: inactive
[5]
  outcome: inactive
[6]
  outcome: inactive
[7]
  outcome: inactive
[8]
  outcome: inactive
[9]
  outcome: inactive
[10]
  outcome: inactive
[11]
  outcome: inactive
[12]
  outcome: inactive
[13]
  outcome: inactive
[14]
  outcome: inactive
[15]
  outcome: inactive
[16]
  outcome: inactive
[17]
  outcome: inactive
[18]
  outcome: inactive
[19]
  outcome: inactive
[20]
  outcome: inactive

## CC=Cc1ccc(O)c(OC)c1
[1]
  outcome: inactive
[3]
  outcome: inactive
[4]
  outcome: inactive
[5]
  outcome: inactive
[6]
  outcome: inactive
[7]
  outcome: inactive
[8]
  outcome: inactive
[9]
  outcome: inactive
[10]
  outcome: inactive
[11]
  outcome: inactive
[12]
  outcome: inactive
[13]
  outcome: inactive
[14]
  outcome: inactive
[15]
  outcome: inactive
[16]
  outcome: inactive
[17]
  outcome: inactive
[18]
  outcome: inactive
[19]
  outcome: inactive
[20]
  outcome: inactive

## O=c1c(O)c(-c2ccc(O)c(O)c2)oc2cc(O)cc(O)c12
[1]
  outcome: inactive
[2]
  AC50: 7.18 µM (active)
[3]
  outcome: inactive
[4]
  outcome: inactive
[5]
  outcome: inactive
[7]
  AC50: 17.6 µM (active)
[8]
  AC50: 14.2 µM (active)
[9]
  AC50: 7.22 µM (active)
[10]
  AC50: 20 µM (active)
[11]
  AC50: 20 µM (active)
[12]
  AC50: 24.2 µM (active)
[13]
  AC50: 20 µM (active)
[14]
  AC50: 12.7 µM (active)
[15]
  AC50: 28.5 µM (active)
[16]
  outcome: inactive
[17]
  AC50: 20 µM (active)
[18]
  AC50: 32.8 µM (active)
[19]
  outcome: inactive
[20]
  outcome: inactive

## Cc1cc(=O)[nH]c(=S)[nH]1
[1]
  outcome: inactive
[2]
  outcome: inactive
[3]
  outcome: inactive
[4]
  outcome: inactive
[5]
  outcome: inactive
[6]
  outcome: inactive
[7]
  outcome: inactive
[8]
  outcome: inactive
[9]
  outcome: inactive
[10]
  outcome: inactive
[11]
  outcome: inactive
[12]
  outcome: inactive
[13]
  outcome: inactive
[14]
  outcome: inactive
[15]
  outcome: inactive
[16]
  outcome: inactive
[17]
  outcome: inactive
[18]
  outcome: inactive
[19]
  outcome: inactive
[20]
  outcome: inactive

## NS(=O)(=O)c1cc2c(cc1Cl)NCNS2(=O)=O
[1]
  outcome: inactive
[3]
  outcome: inactive
[4]
  outcome: inactive
[5]
  outcome: inactive
[6]
  outcome: inactive
[7]
  outcome: inactive
[8]
  outcome: inactive
[9]
  outcome: inactive
[10]
  outcome: inactive
[11]
  outcome: inactive
[12]
  outcome: inactive
[13]
  outcome: inactive
[14]
  outcome: inactive
[15]
  outcome: inactive
[16]
  outcome: inactive
[17]
  outcome: inactive
[18]
  outcome: inactive
[19]
  outcome: inactive
[20]
  outcome: inactive

Reference: PubChem BioAssay (EPA / NIEHS)
